Results on eight compounds are retold here after PubChem BioAssay (NCI).

Experiment in all cases: NCI-60 one-dose screen, 48 h (100 = growth as untreated, 0 = no growth, -100 = all killed)
What all share (conditions): 10 µM unless noted

The subject of assay [1] is DU-145 prostate.
Assay [2] concerns K-562 leukemia.
The test system of assay [3] is MALME-3M melanoma.
Assay [4] has as its system MDA-MB-231 breast.
Assay [5] concerns RXF 393 renal.
In assay [6] the test system is SF-268 CNS.
The subject of assay [7] is SF-295 CNS.
Assay [8] relates to SF-539 CNS.
The subject of assay [9] is UACC-257 melanoma.
The test system of assay [10] is M14 melanoma.
Assay [11] has as its system HCT-15 colon.
Assay [12] concerns HT29 colon.
The subject of assay [13] is SNB-19 CNS.
In assay [14] the test system is U251 CNS.
Assay [15] has as its system PC-3 prostate.
For assay [16], the system named is SK-MEL-5 melanoma.
Assay [17] concerns UACC-62 melanoma.
The test system of assay [18] is LOX IMVI melanoma.
In assay [19] the test system is SK-MEL-28 melanoma.

About 83,000 compounds went through this panel and 20% of them were active in at least one assay; those are over-represented in the sample as a whole.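 Cell lines were cultured in 96-well plates, exposed to a single compound concentration, and assessed for percent growth 48 hours later.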 Unmarked numbers belong to inactive results. The source made the active and inactive calls. The calls were made as follows: active = growth percent below 10; inactive = the rest.

For `C/C(=C(/c1ccc(O)cc1)c1ccc(Cl)cc1)c1ccccc1`, the growth was -75.2% (active) in assay [1]; -1.81% (active) in assay [2]; -94.6% (active) in [3]; -83.3% (active) in [4]; -79.3% (active) in assay [5]; -83.4% (active) in assay [6]. Moreover, the growth in [7] is -95.1% (active); in assay [8], -96% (active); in assay [9], -74.6% (active); in [10] it was -78.1% (active); in assay [11], -81.9% (active); in assay [12] it was -66.6% (active). In addition, the growth in assay [13] was -86.2% (active); in assay [14], -94.6% (active); in assay [15], -74.6% (active); in assay [16] it was -98.9% (active); in assay [17], -94.5% (active); in assay [18] it was -95.7% (active). Moreover, the growth in assay [19] was -96.3% (active).

Turning to `CC(C)[C@@H]1CC[C@]2(C(=O)NCCCCN=C(N)N)CC[C@]3(C)[C@H](CC[C@@H]4[C@@]5(C)CCC(=O)C(C)(C)[C@@H]5CC[C@]43C)[C@@H]12`, the growth is 81.3% in assay [1]; 24.6% in [2]; 19% in assay [3]; 74.3% in assay [4]; 93.8% in [5]; 54.8% in [6]. In addition, the growth was 102% in [7]; 69.5% in [8]; 71.1% in assay [9]; 71.2% in assay [10]; 96.4% in assay [11]; 40.2% in assay [12]. The growth in assay [13] is 41.9%; in [14], 30.8%; in assay [15], 46.6%; in assay [16] it was 20.4%; in assay [17], 48.2%; in assay [18], 69.9%. For the same compound, the growth in assay [19] is 15.6%.

With `O=[N+]([O-])c1cccc(-c2nc3sccn3c2-c2ccnc(NCCCNS(=O)(=O)c3ccc(Br)cc3)n2)c1`, the growth was 58.9% in [1]; 31.7% in assay [2]; 59.9% in [3]; 67.3% in assay [4]; 81.3% in assay [5]; 56.6% in assay [6]. Besides, the growth is 48.2% in assay [7]; 90.3% in assay [8]; 61.1% in assay [9]; 45.8% in assay [10]; 34.1% in assay [11]; 57.1% in [12]. The growth in assay [13] was 87.4%; in assay [14] it was 83.8%; in assay [15] it was 24.5%; in assay [16] it was -15.6% (active); in assay [17] it was 2.78% (active); in assay [18], 38.4%. For the same compound, in assay [19], the growth was 76.9%.

With `CN1CCN(Cc2ccc(NC(=O)c3cncc(C#Cc4c(N)ncc5ccc(C#N)cc45)c3)cc2C(F)(F)F)CC1`, the growth in assay [1] is -60.2% (active); in assay [2], -39.3% (active); in [3] it was -81.9% (active); in assay [4], -82% (active); in [5], -76.6% (active); in [6], -43.3% (active). Besides, the growth in assay [7] is 85.9%; in assay [8], 39.7%; in assay [9], 68.7%; in assay [10], -45.5% (active); in assay [11], -81.8% (active); in [12] it was -75.7% (active). In addition, the growth in assay [13] is -79.1% (active); in assay [14], -69.4% (active); in assay [15] it was -52.1% (active); in [16], -35.5% (active); in assay [17] it was -68.5% (active); in assay [18], -79.8% (active). Moreover, in [19], the growth was -78.7% (active).

With `O=[N+]([O-])c1cccc(-c2nc3sccn3c2-c2ccnc(NCCNS(=O)(=O)c3ccc(C(F)(F)F)cc3)n2)c1`, the growth was 48.5% in assay [1]; 21.8% in assay [2]; 41.1% in assay [3]; 60.2% in assay [4]; 56% in assay [5]; 39.8% in [6]. For the same compound, the growth in assay [7] was 37.4%; in assay [8] it was 74.5%; in [9] it was 49.1%; in assay [10], 37.8%; in [11] it was 26.7%; in assay [12], 40%. Moreover, the growth in [13] was 61.4%; in assay [14], 51.4%; in assay [15], 17%; in assay [16], -14% (active); in [17] it was 13.2%; in assay [18] it was 30.4%. Also, in assay [19], the growth was 58.8%.

For the compound `C=C1C(=O)O[C@H]2[C@H]1CC/C(Cn1cc(Cc3c[nH]c4ccccc34)nn1)=C\CC[C@@]1(C)O[C@@H]21`, the growth in assay [1] is 20%; in [2], -12.9% (active); in [3], -40.6% (active); in assay [4], 1.06% (active); in assay [5], -33.3% (active); in assay [6], 35.1%. For the same compound, the growth in assay [7] was 79.3%; in assay [8], -55.4% (active); in assay [9], 43.8%; in assay [10], 10.2%; in assay [11], -25.9% (active); in assay [12], 3.04% (active). Moreover, the growth in assay [13] was 65.4%; in assay [14], 37.6%; in assay [15] it was 38.7%; in assay [16] it was 24.9%; in [17], 38%; in [18], -76.2% (active). Besides, the growth in assay [19] was 20%.

Take `COc1ccc(/C=C/C(=O)c2ccc(NC(=O)c3cc4cc5ccccc5nc4s3)cc2)cc1OC`: the growth in assay [1] is 106%; in [2], 80.6%; in assay [3] it was 98.6%; in assay [4], 91.6%; in assay [5], 111%; in assay [6], 98.9%. Moreover, the growth is 99.4% in assay [7]; 99.7% in [8]; 108% in assay [9]; 98.9% in assay [10]; 104% in assay [11]; 101% in [12]. Moreover, the growth in assay [13] was 98.8%; in assay [14], 103%; in assay [15] it was 94.4%; in assay [16], 93.5%; in assay [17] it was 96.9%; in assay [18], 94%. Moreover, the growth in assay [19] is 105%.

In the case of `COc1ccc(-c2cn3c(ccc4ccccc43)n2)cc1`, the growth is 104% in assay [1]; 94.7% in assay [2]; 106% in assay [3]; 83.3% in [4]; 121% in [5]; 101% in assay [6]. Besides, the growth was 89.9% in [7]; 90.5% in assay [8]; 118% in assay [9]; 112% in assay [10]; 92.4% in assay [11]; 108% in [12]. In addition, the growth in assay [13] was 99.3%; in [14], 105%; in assay [15], 89.2%; in assay [16], 78%; in [17], 85.3%; in assay [18] it was 95.1%. Also, the growth in [19] was 117%.
